# Assay outcomes as filed in PubChem.
# NPC1 promoter act: qHTS Assay for NPC1 Promoter Activators. Huh7 NPC1 promoter luciferase reporter, 24 h. Potency, µM (titrated, usually from 9.22 µM), for inactives: at the top dose activation, hits mostly activators. hit rate 2.4% among 320,000. AID 485313, 2010; also: % of control where 0% means no effect; nearly all actives have a fitted effect of over 60% in size
#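 Stably transfected Huh7 (NPC1 promoter→luciferase), 1500 cells/well in Opti-MEM + 10% FBS, 2 h settle, then compound 24 h at 37 °C. Luminescence after 10 min with Amplite reagent.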
# FLuc counter: qHTS profiling assay for firefly luciferase inhibitor/activator using purifed enzyme and Km concentrations of substrates (counterscreen for miR-21 project); Potency, µM (doses to about 57.5 µM), for the others: top-dose activity change, negative = inhibition, usual class: inhibitors; hit rate 6.9% among 360,000; purified FLuc, Km substrates, luminescence inhibition; Luciferin 4-monooxygenase (Photinus pyralis), P08659; AID 588342, 2011;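 also: plate controls were vehicle for no effect and reference inhibitor for full effect; nearly all actives have a fitted effect of over 55% in size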
# Target sequence (P08659 whole entry, looked up): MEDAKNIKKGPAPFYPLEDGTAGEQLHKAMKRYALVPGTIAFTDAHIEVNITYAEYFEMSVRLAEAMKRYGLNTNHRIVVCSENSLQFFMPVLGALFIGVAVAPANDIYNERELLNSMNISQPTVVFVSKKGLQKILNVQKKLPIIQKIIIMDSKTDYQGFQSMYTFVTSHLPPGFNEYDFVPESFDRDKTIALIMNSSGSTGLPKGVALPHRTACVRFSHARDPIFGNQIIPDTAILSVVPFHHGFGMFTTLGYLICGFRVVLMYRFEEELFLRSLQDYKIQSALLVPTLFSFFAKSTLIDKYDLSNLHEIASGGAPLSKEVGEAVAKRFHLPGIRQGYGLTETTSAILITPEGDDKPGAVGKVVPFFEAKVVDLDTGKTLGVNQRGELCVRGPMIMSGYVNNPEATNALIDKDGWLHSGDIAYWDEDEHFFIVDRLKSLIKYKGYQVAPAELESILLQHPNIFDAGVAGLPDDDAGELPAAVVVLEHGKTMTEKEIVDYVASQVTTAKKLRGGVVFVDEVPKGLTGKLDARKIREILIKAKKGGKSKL
#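 Biochemical qHTS of compounds, final roughly 60 µM downward over six points, against 10 nM purified firefly luciferase using Km concentrations of substrates (10 uM D-luciferin, 10 uM ATP) in Tris acetate pH 7.5 buffer; luminescence output.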
# ELG1 DNA repair: qHTS screen for small molecules that inhibit ELG1-dependent DNA repair in human embryonic kidney (HEK293T) cells expressing luciferase-tagged ELG1. hit rate 2.3% among 330,000. AID 504467, 2011. Potency, µM (highest dose often 46.1 µM), for inactives: top-dose activity change, negative = inhibition, most hits filed as inhibitors. HEK293T ELG1-luciferase reporter, luminescence, 16 h; DNA damage induced by 5-fluorouridine; also: % is scaled to controls: 0 for no effect and ±100 for the full control effect; nearly all actives have a fitted effect of over 55% in size
#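 Step one: seed 2,000 cells per well. Step two: pin-transfer compound or DMSO alongside 5-fluorouridine. Step three: incubate 16 hr, 37 °C, 5% CO2. Step four: add ONE-Glo, wait 30 min, read luminescence.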
# ELG1 genotoxic: qHTS screen for small molecules that induce genotoxicity in human embryonic kidney (HEK293T) cells expressing luciferase-tagged ELG1; HEK293T ELG1-luciferase reporter, luminescence, 16 h; Potency, µM (series often up to 46 µM), for the others: at the highest dose activity change, positive = activation, actives largely listed as activators; hit rate 1.3% among 330,000; also: % of control where 0% means no effect; nearly all actives have a fitted effect of over 60% in size
#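 16 hr compound incubation (37 °C, 5% CO2) of HEK293T cells carrying luciferase-tagged ELG1; luciferase then measured by ONE-Glo luminescence after 30 min at RT.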
# Rab9 promoter act: qHTS Assay for Rab9 Promoter Activators. Huh7 Rab9 promoter-luciferase reporter, luminescence, 24 h. Potency, µM (doses to about 9.22 µM), for the others: top-dose activation, negative = inhibition, hits mostly activators. hit rate 2.8% among 320,000. AID 485297, 2010; also: % of control where 0% means no effect; nearly all actives have a fitted effect of over 60% in size
#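 Huh7 cells stably carrying a Rab9 promoter-luciferase reporter, 1500 cells per well in OP-MEM I with 10% FBS, treated with compound 24 hours at 37C. Luciferase activity read by luminescence after 10 minutes with Amplite reagent.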
# SMN2 splice enh: qHTS Assay for Enhancers of SMN2 Splice Variant Expression; HEK293 SMN2-luciferase splicing reporter, luminescence, 30-36 h; hit rate 2.8% among 210,000; AID 1458, 2008; Potency, µM (titrated, usually from 46.1 µM), without a hit: at the highest dose activity change, positive = activation, hits mostly activators; also: % of control where 0% means no effect; nearly all actives have a fitted effect of over 55% in size
#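 HEK293 cells carry an SMN2 […]–luciferase reporter in which exon 7 inclusion puts luciferase in frame. Cells were plated 10-12 h before compound addition, then incubated 30-36 h at 37C. ONE-Glo luminescence was read; sodium butyrate at 4.5 mM final served as control.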
# Starred values were filed as active, the others as inactive; ? = inconclusive; nt = no result shown; [ ] = dose if it differs, or a comment. Hits are enriched below; roughly 9.2% of the tested compounds scored in any of these assays. Calls follow the shape of the dose curve; as a rule, active = well fitted curve in the direction sought with a large enough effect; inconclusive = small, poorly fitted or top-dose-only effect, or another doubt; inactive = no such curve, though single readings can be large; an effect the other way counts as inactive or inconclusive. Potency is read from the fitted curve at half-maximal effect.
SMILES,NPC1 promoter act,FLuc counter,ELG1 DNA repair,ELG1 genotoxic,Rab9 promoter act,SMN2 splice enh
O=C(O)c1c2c(nc3ccc(S(=O)(=O)N4CCC(C(=O)NCc5ccccc5Cl)CC4)cc13)CCCC2,-5%,-3%,-8%,-1%[9.26 µM],-2%,nt
O=C(NCCc1ccc(Cl)cc1Cl)c1cncc(Br)c1,-5%,-3%,-1%,-4%,2%[1.84 µM],nt
Cc1ccc(N=Nc2c(=O)[nH]n3c(=O)cc(C)[nH]c23)cc1,6%,15µM*,?,?,7%,-37%
NS(=O)(=O)c1ccc(O)c(NC(=O)c2ccc([N+](=O)[O-])cc2)c1,?,-8%,6%,9%,?,17%
CCN(CC)c1ccc(/C=N/NC(=O)c2cnccn2)cc1,-9%,12µM*,?,12µM*,?,20µM*
Cc1nc2cc(NCc3nc4ccccc4n3Cc3ccccc3)ccc2n1C,1.1µM*,0.6µM*,?,?,0.71µM*,1%
Cc1ccc2nc(C3CCCCC3)[nH]c2c1,1.8µM*,9.5µM*,?,?,2.8µM*,nt
COc1ccc(CCNc2nc(-c3sc(N)nc3C)cs2)cc1OC,-1%,?,?,-6%,-3%,-3%
C=C1C=C(C(F)F)n2ncc(C(=O)NCCc3ccccc3Cl)c2N1,nt,12%,nt,nt,nt,nt
O=[N+]([O-])c1cccc(-c2nnc(-c3ccccc3)o2)c1,2.8µM*,15µM*,?,?,2.2µM*,20µM*
Cc1ccc(C)c2nc3sc(C(=O)N4CCOCC4)c(N)c3cc12,15%,?,?,?,?,nt
CCN1CCc2c(OCc3ccc(C(=O)OC)o3)cccc2C1=O,-3%,-4%,-13%,-5%,5%,-3%
Cc1ccc2cc3cc(C(=O)N(C)c4ccccc4C)oc3nc2c1,nt,6.7µM*,nt,nt,nt,16µM*
CCN(CC)c1ccc(/C=N/NC(=O)Cc2cccs2)c(O)c1,-30%,?,19%,?,-39%,-93%
COc1ccc(C(=O)Nc2ccccc2C(=O)N2CCCCCC2)cc1,?,0%,18%,5%,4%,nt
Cc1cc(C)n2cc(-c3ccc(Cl)cc3)c(C(=O)O)c2n1,2.8µM*,?,?,16µM*,2.5µM*,13µM*
O=C(CNC(=O)c1cn2ccccc2n1)Nc1ccc(F)c(F)c1,?,17µM*,?,8.2µM*,2.2µM*,nt
Cc1ccc(SC/C(O)=C(\C#N)c2nc3ccccc3s2)cc1,-2%,?,-1%,-5%,-4%,11%
COc1cccc(C(=O)NC(=S)Nc2ccc(Cl)c(C(=O)O)c2)c1,nt,?,nt,nt,nt,-3%
COc1ccc(/C=N/NC(=O)c2ccccc2O)cc1Cn1nnc2ccccc21,0%,21µM*,-3%,1%,1%,nt
CCOc1ccc(-c2nnc(SCC(=O)N3CCCC3)o2)cc1,?,21µM*,?,?,?,nt
Cn1cccc1C(=O)OCC(=O)Nc1ccc2c(c1)CCC2,?,?,?,21µM*,?,20%
N#Cc1c(NC(NC(=O)c2ccco2)C(=O)c2ccccc2)sc2c1CCCC2 (stereo not given),0%,-19%,-6%,21%,-2%,2%
COc1ccc(C(=O)Nc2nnc(CCc3ccccc3)s2)c(OC)c1,-3%,?,-10%,7%,3%,nt
CCOC(=O)CN1C(=O)S/C(=C/c2cc(C)n(-c3ccccn3)c2C)C1=O,?,6µM*,?,17%,4µM*,-6%
SMILES,NPC1 promoter act,FLuc counter,ELG1 DNA repair,ELG1 genotoxic,Rab9 promoter act,SMN2 splice enh
Cc1nc2ccc(NC(=O)c3cncc(Br)c3)cc2s1,?,?,23µM*,-6%,30%,nt
CCOC(=O)C1=NN(c2cccc(Cl)c2)C2=NC(C)=C(C(=O)OC)C(c3cccs3)N12 (stereo not given),-12%,0%,21µM*,-5%,-3%,-10%
COc1ccccc1/C=C/C(=O)c1ccc(NC(C)=O)cc1,8%,15µM*,?,-1%,0%,nt
CC1CCC(NC(=O)CN(C)CC(=O)Nc2ccc(F)cc2)CC1 (stereo not given),-2%,-2%,0%,3%,-2%,nt
CCCCn1c(=O)c2oc3ccccc3c2n(Cc2cccc(C)c2)c1=O,nt,5%,nt,nt,nt,nt
Cc1cc(C)n(-c2ccc(C(=O)NCC(c3ccco3)N3CCCC3)cc2)n1 (stereo not given),-1%,-1%,-1%,1%,12%,nt
COc1cccc(C(=O)Nc2ccccc2-c2nnc(-c3cccc(OC)c3)o2)c1,nt,2.7µM*,nt,nt,nt,3%
CCN(Cc1ccccc1)C(=O)Cn1c(=O)n(-c2ccc(OC)cc2OC)c(=O)c2c(C)c(C)sc21,-9%,-10%,?,11%,1%,-16%
Clc1ccc(-c2nc3ccncc3[nH]2)cc1,?,11µM*,?,?,?,11µM*
Cc1cc(C)c2oc(-c3ccc(C)c(NC(=O)/C=C/c4ccco4)c3)nc2c1,nt,21µM*,nt,nt,nt,-9%
Cc1ccc(/C=C2/C(=O)c3ccc(C(=O)O)cc3C2=O)o1,2%,2.7µM*,10%,3%,-16%,nt
COc1ccccc1NC(=S)NNC(=O)c1c(Cl)c(C)nn1C,-2%,15µM*,?,-6%,8%,-14%
CCOc1ccc(CNCc2c(C(=O)O)c(C)n(Cc3ccc(F)cc3Cl)c2C)cc1,nt,-13%,nt,nt,nt,8%
COc1ccc(-c2cc(C(F)(F)F)nc(SCC(=O)Nc3sc4c(c3C#N)CCC4)n2)cc1,-2%,3%,?,-1%,-5%,-4%
Cc1cc(OCc2nc3ccccc3s2)ccc1N,1µM*,1.5µM*,?,2.9µM*,0.56µM*,nt
COc1ccc(-n2cc(CNCc3cccnc3)c(-c3cccc(F)c3)n2)cc1,1%,9.5µM*,-19%,-6%,-4%,nt
CCCCC(NC(=O)Cc1c(C)c2cc3c4c(oc3c(C)c2oc1=O)CCCC4)C(=O)O (stereo not given),-3%,?,4%,-1%,-1%,nt
CCc1csc(CNC(=O)C2CCC(=O)N(Cc3cccc(F)c3)C2)n1 (stereo not given),1%,4%,1%,-3%,-7%,nt
Cc1ccc(C(=O)COc2ccccc2N2C(=O)c3ccccc3C2=O)cc1,?,-3%,?,?,?,20µM*
O=C([C@@H]1CCCN1C(=O)c1cccs1)N1CCN(S(=O)(=O)c2cccc(F)c2)CC1,0%,-1%,7%,0%,-1%,nt
CN(C(=O)Cc1csc(-c2ccccc2)n1)c1c(N)n(Cc2ccccc2)c(=O)[nH]c1=O,-2%,-3%,-2%,1%,-3%,nt
Cc1ccc(CNCCCSc2ncccn2)cc1,-5%,2%,4%,-10%,0%,nt
